From the OligoGym collection

molecular target: LASP1; assay: pooled miR-30 sensor sort-seq; sequence = guide strand; details: shRNA
Note: reference of the scale not given here.

Sequence	sensor-assay potency score (higher = more potent)
TTATATTACTGATCTGGTCCTG	0.57
TTCATGTTCAGTGTCATCTTGC	0.197
TTTATGCCAGAACTTATCCAGA	-1.03
TTTTATATTACTGATCTGGTCC	-0.194
TACGCTGAAACCTTTGCCCTTG	0.0341
TTGTAGCGCACCTGACTCTGGA	-0.666
TACACGATCTTGCCGCACCGGG	-1.34
ATGTTCAGTGTCATCTTGCAGG	-1.2
TTCAGTGTCATCTTGCAGGTCT	0.744
TTGCAGTAGGGCTTCTTCTCGT	-0.401
TATTTTATATTACTGATCTGGT	-0.425
TATATTACTGATCTGGTCCTGG	0.21

molecular target: LASS1; assay: as above; details: shRNA

Sequence	sensor-assay potency score (higher = more potent)
TTGAAGTAAATGTTGAGCTTGG	0.853
TGGAGCAGCATGACCACCGAGT	-1.27
TAGTCGGTGCCAAACAGCAGGT	-1.18
TAGGCACTGTAGCTCCAGCTGC	-1.01
TGTCCATGTATAGCGTAGCGTA	-1.61
TAGCGTAGCGTAGATGGAGTGG	-0.207
TAGAAGAGAAACTTCCAAGCGC	0.296
TCGTAGAAGACAGATGGTGGGT	-0.363
TAGAGGCGGAACCAGAACCAGC	-1.74
TTGAAGAAGAAGTAGAAGGGGA	0.612
AAACTTCCAAGCGCTCTCGGGC	-0.904
TATAGCGTAGCGTAGATGGAGT	-0.396
